Measured values published in article PMC4336329 (PLoS ONE, 2015).
In all, about 310,000 compounds went through this assay and about 14,000 (4.5%) showed an effect of 50% or more. Effects have a minus sign here. This is one part of a sample in which strong results are shown more often than they occur.

These compounds were tested against human ether-à-go-go-related gene (hERG) potassium channel (human, UniProt Q12809) (assay: primary screen, population patch clamp on CHO cells stably expressing hERG; higher = less effect of the substance).
Chain of human ether-à-go-go-related gene (hERG) potassium channel (Q12809 whole entry, looked up): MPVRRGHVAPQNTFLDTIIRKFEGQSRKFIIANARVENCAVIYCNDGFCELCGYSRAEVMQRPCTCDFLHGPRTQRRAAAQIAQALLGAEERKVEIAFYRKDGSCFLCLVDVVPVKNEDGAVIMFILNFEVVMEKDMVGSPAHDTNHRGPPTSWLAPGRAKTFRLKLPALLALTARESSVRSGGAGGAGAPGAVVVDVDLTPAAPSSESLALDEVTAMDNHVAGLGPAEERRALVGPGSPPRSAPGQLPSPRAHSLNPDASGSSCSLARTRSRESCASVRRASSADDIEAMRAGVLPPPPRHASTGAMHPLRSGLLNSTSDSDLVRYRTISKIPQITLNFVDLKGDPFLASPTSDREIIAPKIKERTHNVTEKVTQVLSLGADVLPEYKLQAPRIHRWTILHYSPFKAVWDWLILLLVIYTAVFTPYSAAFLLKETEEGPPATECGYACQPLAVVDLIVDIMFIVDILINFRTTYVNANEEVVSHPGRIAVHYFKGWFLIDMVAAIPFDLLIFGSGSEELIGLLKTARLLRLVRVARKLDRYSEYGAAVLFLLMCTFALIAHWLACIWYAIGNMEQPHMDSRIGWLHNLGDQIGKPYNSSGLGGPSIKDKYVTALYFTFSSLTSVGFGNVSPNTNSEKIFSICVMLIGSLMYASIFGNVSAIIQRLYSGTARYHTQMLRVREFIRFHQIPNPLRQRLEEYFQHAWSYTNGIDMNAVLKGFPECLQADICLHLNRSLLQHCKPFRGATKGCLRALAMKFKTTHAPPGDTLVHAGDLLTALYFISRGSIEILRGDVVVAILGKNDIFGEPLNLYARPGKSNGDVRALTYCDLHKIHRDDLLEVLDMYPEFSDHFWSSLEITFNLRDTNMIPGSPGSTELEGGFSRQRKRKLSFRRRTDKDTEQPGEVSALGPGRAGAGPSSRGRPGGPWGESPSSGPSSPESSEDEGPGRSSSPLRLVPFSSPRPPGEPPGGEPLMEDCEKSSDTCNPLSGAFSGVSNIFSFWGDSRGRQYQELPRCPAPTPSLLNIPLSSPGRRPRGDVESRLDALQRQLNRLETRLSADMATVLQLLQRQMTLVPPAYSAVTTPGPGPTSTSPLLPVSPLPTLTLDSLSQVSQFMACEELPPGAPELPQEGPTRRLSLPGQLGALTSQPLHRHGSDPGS
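Also: peak tail current of the secondary pulse compared with the same well before compound.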

| SMILES | hERG current change (%, negative = inhibition) at 10uM [%] |
| --- | --- |
| COc1ccc([C@H]2CC(=O)C=C(c3ccccc3)C2)cc1OC | -3.04 |
| COc1ccc(S(=O)(=O)N2CCN(C3CCCC(C)C3)CC2)cc1.O=C(O)C(=O)O (stereo not drawn) | -16.7 |
| Cn1c(CC(=O)Nc2ccccc2)nnc1SCC(=O)NC1=NCCS1 | 12.7 |
| C=CCOc1ccc(-c2nc3c(c(=O)[nH]c(=O)n3CCC)n2CCCC)cc1 | -5.34 |
| COc1ccccc1CC(=O)Nc1ccc(S(=O)(=O)N2CC(C)CC(C)C2)cc1 (stereo not drawn) | -7.25 |
| CC(C)(C)n1nnnc1C(c1cccc(C#N)c1)N1CCCCCC1 (stereo not drawn) | -4.75 |
| CC1(C)C(c2cccs2)=[N+]([O-])C2(CCCCC/C2=N\O)N1O (stereo not drawn) | 18.5 |
| COc1ccc(-c2csc(NC(=O)c3ccccc3NS(=O)(=O)c3ccc(F)c(F)c3)n2)cc1 | 19.3 |
| Cc1ccc(S(=O)(=O)N(C)c2ccc(OCC(=O)N3CCCCC3)cc2)cc1 | -10.5 |
| O=C(Nc1cc(S(=O)(=O)N2CCOCC2)ccc1-n1cncn1)c1ccc(Cl)cc1 | -50.4 |
| Cc1c(Cl)cccc1N1CC(C)(C)C1=O | -2.95 |
| Clc1ccc(-c2cn(-c3ccccc3)c3[n+]2CCS3)cc1.[Br-] | -59.4 |
| Cc1ccc(N(CC(=O)N2CCCCCC2)S(=O)(=O)c2ccccc2)cc1 | -25.3 |
| O=C(COc1ccccc1)N(Cc1ccco1)C1CCS(=O)(=O)C1 (stereo not drawn) | -11.5 |
| O=C(c1ccccc1Cl)N(Cc1ccc(Cl)c(Cl)c1)N1C(=O)CCCC1=O | -6.37 |
| O=C1CC(c2ccccc2)CCc2sccc2N1 (stereo not drawn) | -5.86 |
| Cc1onc(-c2ccccc2Cl)c1C(=O)Nc1ccc(-c2nnc3n2CCCCC3)cc1 | -4.31 |
| Cn1c(=O)n(-c2cccc(Cl)c2)c(=O)n1C | 6.81 |
| Cc1nc(NCc2ccc3c(c2)OCO3)c2nnn(Cc3ccccc3)c2n1 | -13.9 |
| Clc1ccc(Cn2ncc3c(NCc4ccccc4)ncnc32)cc1 | -1.94 |
| CC1=C(C(=O)OCc2ccccc2)C(c2ccccc2[N+](=O)[O-])NC(=O)N1C (stereo not drawn) | 1.71 |

| SMILES | hERG current change (%, negative = inhibition) at 10uM [%] |
| --- | --- |
| NC(=O)c1ccccc1NC(=O)Nc1cccc(Cl)c1 | -8.62 |
| COc1cc(O)c(C(CC(=O)N2CCCC(C)C2)c2ccc3c(c2)OCO3)c(OC)c1 (stereo not drawn) | -5.66 |
| Cc1ccc(N(C(=O)c2cc3ccccc3oc2=O)C2C=CS(=O)(=O)C2)cc1 (stereo not drawn) | -6.15 |
| O=C1c2ccccc2C(=O)N1CCC(c1ccc(F)cc1)c1ccco1 (stereo not drawn) | -6.1 |
| COc1cccc(Nc2nnc(Cc3cccnc3)c3ccccc23)c1 | -75.8 |
| Cn1c(SCC(=O)N2CCN(c3cccc(Cl)c3)CC2)nnc1-c1ccncc1 | -55.9 |
| COc1ccc(N2C(=O)CC(N3CCN(S(=O)(=O)c4cc(C)ccc4C)CC3)C2=O)cc1 (stereo not drawn) | -6.8 |
| Cc1ccc(OCC(=O)N2CCN(Cc3ccc4c(c3)OCO4)CC2)cc1.O=C(O)C(=O)O | -15.7 |
| N/C(=N\OC(=O)c1cc(Br)ccc1Cl)c1ccccn1 | 13.1 |
| CC(C)c1ccc(NC(=O)CSc2nc(=O)n(CCCN3CCOCC3)c3c2CCCC3)cc1 | -39.7 |
| COc1ccc(-c2nc3cc(C)ccn3c2NCC2CCCO2)cc1OC.Cl (stereo not drawn) | -71.2 |
| OCC1(CCc2ccccc2)CCCN(CCCc2ccccc2)C1 (stereo not drawn) | -70.9 |
| COC(=O)CN1CCN(C(=O)c2ccco2)CC1 | 10 |
| O=C(C[n+]1cc(-c2ccccc2)n2c1CCC2)Nc1nc(-c2ccc(F)cc2)cs1.[Cl-] | -20.3 |
| COc1ccccc1OCCNC(=O)/C=C/c1ccc([N+](=O)[O-])cc1 | -49.2 |
| CC(=O)N1CCN(c2ccc(Nc3ncnc4c3oc3ccccc34)cc2)CC1.Cl | -65.9 |
| CN(C)CCCn1c(=O)n(Cc2ccccc2)c(=O)c2c3c(sc21)CCCCC3 | -58.9 |
| COc1ccc2occ(C(=O)c3ccc(N=C(C)N(C)C)cc3)c2c1 | -58.8 |
| CCc1nc(C)ccc1OCC(=O)N(CC)CC.O.O=C(O)C(=O)O | -30.9 |
| COC(=O)[C@@H]1C[C@@H]2CC[C@@H](O)C[C@@H]2N1Cc1ccc(Cl)cc1 | 23.7 |
| O=C(CSc1nc(-c2ccccc2F)nc2nc[nH]c12)Nc1c(Cl)cc(Cl)cc1Cl | -6.09 |

| SMILES | hERG current change (%, negative = inhibition) at 10uM [%] |
| --- | --- |
| C=C(C)CNC(=S)NN=C1c2ccccc2-c2ccccc21 | 6.79 |
| O=C(c1ccc2c(c1)OCO2)C1CCCN(Cc2ccc(F)c(F)c2)C1 (stereo not drawn) | -65.4 |
| Cc1nc(C(C)NC(=O)c2cc(COc3ccc(F)c(F)c3)on2)cs1 (stereo not drawn) | -11.2 |
| CC(C)(C)NCCOCCOc1ccc(Cl)cc1C(C)(C)C.O=C(O)C(=O)O | 0.207 |
| COc1ccc(CC(=O)NNC(=O)CCc2ccccc2)cc1OC | 14.8 |
| CC(Cl)C(=O)Nc1cc(C(F)(F)F)ccc1N1CCOCC1 (stereo not drawn) | 2.38 |
| O=C(c1cc(COc2ccc(F)cc2F)on1)N1CCSCC1 | -11.7 |
| CSc1ccc(CN(C)C(=O)CNC(=O)CNS(=O)(=O)c2ccc(C)c(C)c2)cc1 | -24.1 |
| Cc1cc(C(=O)Nc2ccccn2)cs1 | 3.35 |
| COCC(=O)Nc1c(C(=O)N2CCCC2)oc2ccccc12 | 1.46 |
| CSCCC(NC(=O)COc1ccccc1)C(=O)OCc1ccc([N+](=O)[O-])cc1 (stereo not drawn) | -70.8 |
| CCOC(=O)C1CCN(c2ccc([N+](=O)[O-])cc2)CC1 | -68.9 |
| Cc1ccc(N(CC2=NCCN2)c2cccc(O)c2)cc1.Cl | -58.3 |
| CC(=O)Nc1ccc(S(=O)(=O)Nc2c(C)nn(-c3ccccc3)c2C)cc1 | -7.68 |
| COc1ccc(C2CC(c3ccc(Cl)cc3Cl)Nc3nc(N)nn32)cc1OC (stereo not drawn) | -18.7 |
| S=c1nc(-c2ccccc2)n(CCN2CCOCC2)c2c1CCCC2 | -13.4 |
| COc1ccc(C(=O)Nc2ccc(N3CCN(C)CC3)cc2)cc1OC | -11.9 |
| CN=C(Nc1cccnc1)c1ccccc1 | 15.6 |
| CCCCC(=O)OCC(=O)Nc1ccc(C)c(F)c1 | 14.6 |
| O=C(Nc1cccc(NC(=O)c2ccccc2Cl)c1)c1ccc([N+](=O)[O-])o1 | -16.4 |
| COc1ccc(-c2nc(CSCC(=O)NC3CCN(Cc4ccccc4)CC3)c(C)o2)cc1OC | -40.9 |

| SMILES | hERG current change (%, negative = inhibition) at 10uM [%] |
| --- | --- |
| CCC[N+](CC#Cc1ccccc1)(CCC)CC(=O)OC | 9.58 |
| Cc1ccc(S(=O)(=O)NCC(=O)Nc2ccc3c(c2)OCO3)cc1 | 8.87 |
| Cc1ccsc1/C=N\NC(=O)c1cc(C(C)(C)C)[nH]n1 | -9.77 |
| Cc1nn2c(NCCN(C)C)c3c(nc2c1-c1ccccc1)CCCC3 | -41.4 |
| Cc1ccc(NCN2C(=O)C3CC=CCC3C2=O)cc1 (stereo not drawn) | 2.67 |
| CCCCn1nc(C(=O)NCC(=O)Nc2c(C)cccc2C)c2ccccc2c1=O | -68.9 |
| OCCC1CN(Cc2cnc(-c3ccccc3)s2)CCN1C1CCCCC1 (stereo not drawn) | -51.4 |
| CCn1c(SCC(=O)NC2CCCC2)nnc1-c1ccco1 | 14.8 |
| Cc1cc(C)c(OCCNCc2ccccc2)c(C)c1.O=C(O)C(=O)O | -5.71 |
| C/C(=N\NC(=O)c1cccc(S(=O)(=O)N2CCOCC2)c1)c1ccc(C#N)cc1 | -52.6 |
| NCCNc1cc(N2CCCC2)ccc1[N+](=O)[O-] | 4.66 |
| Cc1cccc(NC(=O)[C@@H](CC(C)C)NC(=O)[C@@H]2Cc3ccccc3CN2)c1 | -40.7 |
| N#Cc1ccccc1OCCCNC1CCCC1.O=C(O)C(=O)O | -11.5 |
| CCCn1c(=N)c(S(=O)(=O)c2ccc(F)cc2)cc2c(=O)n3ccccc3nc21 | -8.53 |
| COC(=O)CN1C(CN2CCOCC2)=Nc2ccc(Br)cc2C1c1ccccc1 (stereo not drawn) | -75.3 |
| O=C(CCCc1ccccc1)Nc1ccc(Br)cc1F | 14.4 |
| CC(=O)c1ccc(NC(=O)CNCc2cccs2)cc1.O=C(O)C(=O)O | -0.848 |
| COc1ccc(NC(=O)COC(=O)c2ccccc2SCC(=O)N2CCCC2)cc1 | -53.9 |
| CSCCC(NS(=O)(=O)c1ccccc1)C(=O)OCc1nc2ccsc2c(=O)[nH]1 (stereo not drawn) | 2.87 |
| CN1C(C(=O)NCC2CC2)CC2Cn3c(nc4ccccc43)C21 (stereo not drawn) | 15.5 |
| Cn1c(=O)c(=O)n(C)c2cc(S(=O)(=O)NCCOc3ccccc3Cl)ccc21 | 1.26 |
